AHR act: AHR activators, primary screen, cell-based, luminescence, luciferase reporter, human | 2.5% of 320,000 active | activation, % at 5 µM | Aryl hydrocarbon receptor (Homo sapiens), P35869 | AID 2796, 2010 | AHR-responsive luciferase reporter cells; in the data active means activation above about 47%
NR3A LBD binder: binders of NR3A ligand-binding domain, primary screen, biophysical, differential scanning fluorimetry, uHTS; 2.5% of 340,000 active; Glutamate receptor ionotropic, NMDA 3A (GRIN3A) ligand-binding domain; AID 1259313, 2017; NR3A LBD differential scanning fluorimetry, Tm shift; 0% = protein alone, 100% = glycine-bound protein; Tm shift relative to glycine control, % at 25 µM;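 active means melting temperature shift of at least 10% of the positive control shift, at one fixed dose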
KLK7 zymogen act: proKLK7 zymogen activators, primary screen, biochemical, fluorescence intensity; Kallikrein-7 (Homo sapiens), P49862; purified proKLK7, EDANS-DABCYL substrate fluorescence; 100% is mature enzyme control, 0% vehicle; activation, % at 7 µM; 0.9% of 370,000 active;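 active means activation above the mean of all tested compounds plus 3 SD, computed per campaign excluding outliers beyond control limits, cut at about 13% in these data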
ADAM10 inh: human ADAM10 inhibitors, primary screen, biochemical, QFRET, HTS; recombinant ADAM10, EDANS/DABCYL FRET peptide cleavage, 3 h; inhibition, % at 7 µM; 0.62% of 370,000 active; AID 720582, 2013;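 active means inhibition above a per-campaign cutoff equal to the mean of compounds falling between control-based bounds plus 3 SD, cut at about 20% in these data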
rCAG RNA binder: binders of r(CAG) RNA repeats, primary screen, biochemical, fluorescence | 1.3% of 370,000 active | r(CAG) RNA repeat, TO-PRO-1 dye displacement fluorescence | inhibition, % at 3 µM | AID 651821, 2012;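 active means inhibition above the plate cutoff, the mean of all test compounds on that plate plus 3 SD, cut at about 35% in these data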;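 further: higher means more dye released from RNA so lower well fluorescence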
ADAM17 inh: ADAM17 inhibitors, primary screen, biochemical, QFRET; Disintegrin and metalloproteinase domain-containing protein 17 (Homo sapiens), P78536; recombinant ADAM17, EDANS/DABCYL FRET peptide cleavage; inhibition, % at 6.95 µM; 0.83% of 370,000 active;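 active means inhibition above the mean of compounds lying between control limits plus 3 SD, set per campaign, cut at about 8.5% in these data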
Target sequence (P78536 215-824 limits assumed): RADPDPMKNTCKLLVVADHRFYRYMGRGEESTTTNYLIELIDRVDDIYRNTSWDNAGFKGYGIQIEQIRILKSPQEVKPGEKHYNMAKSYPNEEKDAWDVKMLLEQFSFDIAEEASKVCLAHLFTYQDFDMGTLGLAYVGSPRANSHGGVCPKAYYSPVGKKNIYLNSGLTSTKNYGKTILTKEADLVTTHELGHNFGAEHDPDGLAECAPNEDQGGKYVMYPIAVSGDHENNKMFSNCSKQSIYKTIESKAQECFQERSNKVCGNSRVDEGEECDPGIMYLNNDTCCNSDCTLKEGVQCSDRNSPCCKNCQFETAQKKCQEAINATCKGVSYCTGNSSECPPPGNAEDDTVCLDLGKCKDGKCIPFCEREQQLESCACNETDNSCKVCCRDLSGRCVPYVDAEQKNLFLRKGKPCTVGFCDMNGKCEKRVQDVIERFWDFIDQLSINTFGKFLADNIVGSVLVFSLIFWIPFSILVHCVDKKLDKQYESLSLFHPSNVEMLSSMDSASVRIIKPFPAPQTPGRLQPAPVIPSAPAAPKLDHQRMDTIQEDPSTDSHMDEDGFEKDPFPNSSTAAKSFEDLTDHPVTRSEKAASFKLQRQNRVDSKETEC
Hits are given with their value; i = inactive; nt = no result given; ! = a repeat was not active. An excerpt weighted towards active compounds, which were near 7% of everything screened.

SMILES	AHR act	NR3A LBD binder	KLK7 zymogen act	ADAM10 inh	rCAG RNA binder	ADAM17 inh
Nc1nc(N)c(C=Nc2ccc(Br)cc2)c(Nc2ccc(Br)cc2)n1	99	51	i	i	i	i
Cc1cc(C(=O)NC(=S)Nc2ccccc2N2CCCC2)ccc1[N+](=O)[O-]	49.7	i	i	i	i	i
CC(CCN1CCC(C(O)(c2ccccc2)c2ccccc2)CC1)Oc1ccc(C#N)c(F)c1 (stereo not drawn)	nt	nt	i	i	i	i
CN(C)c1ccc(/C=N\NC(=O)c2cccc(S(=O)(=O)N(C)C)c2)cc1	nt	nt	i	i	i	i
CCCC(=O)Nc1nc2c(OC)ccc(OC)c2s1	68	i	i	i	i	i
Nc1nonc1-n1nnc(C(=O)N/N=C/C=C/c2ccccc2)c1CSC1=NCCS1	i	16	i	i	i	i
O=[N+]([O-])c1ccc(N=Nc2c(O)[nH]c3ccc(F)cc23)cc1	i	19	i	i	i	i
CC1=CC(C)(C)N(C(=O)CN2C(=O)c3ccccc3C2=O)c2ccccc21	i	12.0	i	i	i	i
NC(N)=NS(=O)(=O)c1ccc(N/C=C\C(=O)c2ccncc2)cc1	i	244	i	i	i	i
COc1cccc(-c2sc3ccc(OC)cc3c2-c2ccc(OCCN3CCOCC3)cc2)c1	i	i	i	i	i	i
C/C(=N/NC(=O)c1cc(-c2cccc([N+](=O)[O-])c2)n[nH]1)c1cccc(O)c1	i	10	i	i	i	i
O=C(Cc1ccccc1)NCCSCc1ccc(Cl)cc1	i	i	i	i	i	i
O=c1c2ccccc2cnn1-c1ccc2ccccc2c1	i	i	i	i	i	i
Cc1nc(-c2cccc(NC(=O)c3ccc(-n4cccn4)cc3)c2)cs1	i	16	i	i	i	i
O=C(c1ccccc1)N1CC[C@H]2[C@H](CCCN2Cc2ccccc2)C1	nt	nt	i	i	i	i
Nc1nc2c(ncn2[C@@H]2O[C@H](CNS(=O)(=O)C3CC3)[C@@H](O)[C@H]2O)c(=O)[nH]1	nt	nt	i	i	i	i
COc1ccc(OC)c(Nc2nc(NCc3ccco3)c3ccccc3n2)c1	60	i	i	i	i	i
COc1cccc(NC(=O)Nc2ccc3nsnc3c2)c1	i	37	i	i	i	i
CC(=O)Nc1cc(OC(C)=O)c2nonc2c1OC(C)=O	i	i	40	i	i	i
Cc1ccc(-c2cc3nc(-c4ccc(Br)cc4)cc(N)n3n2)cc1	i	39	i	i	i	i
N#CCCCSc1ncccc1-c1nc2ccccc2[nH]1	i	i	i	i	i	i
Cc1ccc(OCCCCn2ccnc2)c(Cl)c1	i	i	i	i	i	i
COc1ccc(NC(=S)N(Cc2cccc(Br)c2)CC2CCC(C(=O)O)CC2)cc1 (stereo not drawn)	i	12	i	i	i	i
O=C(O)c1ccccc1-n1c(-c2ccccc2)cc2c1CCCC2=O	i	i	i	i	i	i
C=CCn1c2ccccc2c2nnc(SCN3C(=O)c4ccccc4C3=O)nc21	78	i	i	i	i	i
SMILES	AHR act	NR3A LBD binder	KLK7 zymogen act	ADAM10 inh	rCAG RNA binder	ADAM17 inh
CCN(CC)CCCNC(=O)c1cc2c(-c3ccc(Cl)cc3)nn(C)c2s1	54	i	i	i	i	i
Nc1c(C(=O)N2CCCCCC2)oc2ccccc12	73.5	i	i	i	i	i
CCC/C(=C1/c2ccccc2C(=O)N1c1ccccc1)c1ccc2[nH]ccc2c1	i	13	i	i	i	i
CN1C2=N[C@@H](c3ccc4c(c3)OCO4)CC(=O)N2/C(=C\c2ccccc2)[C@@H]1c1ccccc1	nt	nt	nt	i	nt	i
CCOC(=O)c1cc(-c2cccc([N+](=O)[O-])c2)n[nH]1	i	33	i	i	i	i
O=C(NC(NC(=S)Nc1ccc(Cl)cc1Cl)C(Cl)(Cl)Cl)c1cccc([N+](=O)[O-])c1 (stereo not drawn)	i	21	i	i	i	i
COc1c(-c2ccc([N+](=O)[O-])cc2[N+](=O)[O-])c(=O)n(C)c(=O)n1C	i	i	i	i	i	i
CN1OC[C@@H]2CN(C(=S)Nc3cc(C(F)(F)F)cc(C(F)(F)F)c3)[C@H](c3ccccc3Br)C[C@@H]21	nt	nt	i	i	i	i
CCOC(=O)/C=C/[C@H]1CCc2cccc(Cl)c2O1	i	15	i	i	i	i
CCCN(CCC)CCN1CCN(C(=O)[C@H](CCc2ccccc2)NC(=O)[C@H]2O[C@@H](n3cnc4c(N)ncnc43)[C@H](O)[C@@H]2O)CC1	nt	nt	i	i	i	i
CCN(CCNc1ccc(Cl)cc1[N+](=O)[O-])C(=O)c1cc([N+](=O)[O-])c(N(C)C)cc1OC	i	16	i	i	i	i
Cc1cccc(C(=O)N[C@H]2CC[C@@]34CCCN3C(=O)CCC[C@H]4[C@H]2C)c1	nt	nt	nt	i	nt	i
CCC(C#Cc1ccccc1)NCc1ccc(OC)cc1OC (stereo not drawn)	nt	nt	nt	i	nt	i
O=C(c1cccc(F)c1)n1ccc2ccc(-c3ccc4ccn(Cc5ccccc5)c4c3)cc21	nt	nt	i	i	i	i
O=C(CN1C(=O)c2cccnc2C1=O)c1ccccc1	i	i	i	i	i	i
COc1ccc(S(=O)(=O)N2CCN(Cc3cccc(OC)c3)CC2)cc1	i	i	i	i	i	i
O=C(Cc1nc(=O)c2ccccc2s1)Nc1ccccc1	50.0	18.0	i	i	i	i
CCOC(=O)N/N=C/c1cn(CCCOc2ccc(C)cc2)c2ccccc12	i	i	i	i	i	i
O=C(/C=C/Nc1ccc(Br)cn1)c1cccc(OC(F)F)c1	i	14.1	i	i	i	i
COC(=O)CSc1nnc(-c2ccc(NS(=O)(=O)c3ccc(C(C)(C)C)cc3)cc2)o1	nt	nt	i	i	i	i
COc1ccc(-c2nnc(SCC(=O)NN=Cc3c(O)ccc4ccccc34)n2-c2ccc(OC)cc2)cc1	nt	nt	i	i	i	i
COC(=O)[C@]12C[C@H](CC(=O)NCc3cccc4ccccc34)C(=O)N(Cc3cccc4ccccc34)C1=C[C@H](COCc1ccccc1)O[C@@H]2C	nt	nt	i	i	i	i
COc1ccc(OC)c2sc(NC(=O)C3CC3)nc12	75	i	i	i	i	i
COc1cccc(CO[C@H]2C=C[C@@H](c3ccccc3)O[C@@H]2CO)c1	nt	nt	i	i	i	i
O=C(O)c1cnc(-c2ccccc2)nc1-c1ccccc1	i	i	i	i	i	i
CCC(=O)Nc1nc2c(OC)ccc(OC)c2s1	68	i	i	i	i	i
COc1cc([N+](=O)[O-])ccc1NC(=O)N1CCCCCC1	i	i	i	i	i	i
Cc1ccc2nc(-c3ccc(NS(=O)(=O)c4ccc(F)c(F)c4)cc3)sc2c1	i	36	i	i	75	i
Oc1ccc(-c2nc3ccc4ccccc4c3c3c2CCC3)cc1O	i	13	i	i	i	i

Bioassay records: PubChem, several laboratories
